Bioassay records deposited in PubChem by The Scripps Research Institute Molecular Screening Center.
HGIII-sPLA2 inh = Inhibits HGIII-sPLA2 liposome hydrolysis, primary screen; Q9NZ20; QFRET BODIPY PC-A2 liposome hydrolysis, fluorescence; inhibition, % at 12.2 µM; actives 0.56% (n = 370,000); AID 743126;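 active means inhibition above mean plus 3 SD of compounds lying within the high and low control bounds, cut at about 19% in these data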;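 further: 0% = median of test compound wells and 100% = no enzyme DMSO wells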
Target sequence (Q9NZ20 whole entry, looked up): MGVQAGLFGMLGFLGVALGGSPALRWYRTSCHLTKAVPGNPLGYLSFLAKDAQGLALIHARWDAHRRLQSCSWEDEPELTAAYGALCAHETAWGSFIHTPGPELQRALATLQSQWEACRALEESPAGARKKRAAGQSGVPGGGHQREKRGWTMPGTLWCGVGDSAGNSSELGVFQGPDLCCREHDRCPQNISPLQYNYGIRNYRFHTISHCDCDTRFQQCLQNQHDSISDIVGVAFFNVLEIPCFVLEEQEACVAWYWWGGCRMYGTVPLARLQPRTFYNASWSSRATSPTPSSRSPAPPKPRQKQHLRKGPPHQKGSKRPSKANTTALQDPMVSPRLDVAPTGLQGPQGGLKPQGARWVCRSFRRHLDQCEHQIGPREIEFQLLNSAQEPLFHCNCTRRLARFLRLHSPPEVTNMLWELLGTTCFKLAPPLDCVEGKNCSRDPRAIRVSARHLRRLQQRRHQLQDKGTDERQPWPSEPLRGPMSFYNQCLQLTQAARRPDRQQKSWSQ
rCAG RNA binder = r(CAG) repeat RNA binding; TO-PRO-1 dye displacement fluorescence; actives 1.3% (n = 370,000); inhibition, % at 3 µM;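 active means inhibition above the plate cutoff, the mean of all test compounds on that plate plus 3 SD, cut at about 35% in these data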;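 further: 0% = DMSO alone and 100% = 100 µM mitoxantrone as full dye displacement; higher means more dye released from RNA so lower well fluorescence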
MsrA inh = bovine MsrA inhibition | purified bovine MsrA, absorbance read-out | inhibition, % at 15.5 µM | actives 0.75% (n = 360,000); in the data active means inhibition above about 4.5%;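 further: 0% = vehicle wells with enzyme and 100% = reference inhibitor wells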
PG9 Ab binder = PG9 antibody binding by small molecule. TR-FRET gp120-PG9 antibody binding. inhibition, % at 6.7 µM. actives 0.43% (n = 360,000). AID 624416; in the data active means inhibition above about 8.5%
MsrA act = activates bovine MsrA enzyme. purified bovine MsrA, absorbance read-out. actives 0.3% (n = 360,000). activation, % at 10.6 µM. AID 602163; in the data active means activation above about 7.5%;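 further: 0% = vehicle and 100% = reference activator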
rCAG binder conf = r(CAG) RNA repeat binding, confirmation; shares compounds with rCAG RNA binder; TO-PRO-1 dye displacement fluorescence; inhibition, % at 3 µM; actives 70% (n = 4,300); AID 652065;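 active means inhibition above a per-plate cutoff, the mean inhibition of sample wells plus 3 SD, cut at about 35% in these data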;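 further: loss of TO-PRO-1 fluorescence as compound displaces dye from 1x1 AA loop RNA; 0% = DMSO only wells and 100% = 100 µM mitoxantrone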
dCAG dye counter = DNA CAG dye complex inhibition counter-screen; shares compounds with rCAG RNA binder; d(CAG) DNA oligo TO-PRO-1 dye displacement, fluorescence; inhibition, % at 3 µM; actives 94% (n = 4,300);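 active means inhibition above its plate's cutoff, the mean test-well inhibition plus 3 SD, cut at about 4.8% in these data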;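 further: 0% = DNA dye mix with DMSO and 100% = 100 µM mitoxantrone; hits displace the dye from DNA and so lower well fluorescence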
* marks the source's active call; other numbers are inactive results. Rows were chosen to be rich in hits. Some 3.2% of all compounds tested hit in one or more screens of this group.

For CC(=O)Oc1cccc(C(=O)Nc2cccc(C(=O)Nc3ccccc3C(=O)O)c2)c1 the results were HGIII-sPLA2 inh -23, rCAG RNA binder 56*, MsrA inh 0, PG9 Ab binder -3, MsrA act -5, rCAG binder conf 37* and dCAG dye counter 8.4*.
Screening CCc1cccc(OCC(=O)Nc2ccc(C(=O)O)cc2NC(=O)COc2cccc(CC)c2)c1 returned HGIII-sPLA2 inh -56, rCAG RNA binder 78*, MsrA inh -1, PG9 Ab binder -1, MsrA act 2, rCAG binder conf 72* and dCAG dye counter 36*.
Cc1cc(C)c2nc(NNC(=O)c3cc(=O)c4ccccc4o3)sc2c1 was read as HGIII-sPLA2 inh 4, rCAG RNA binder 73*, MsrA inh 0, PG9 Ab binder -2, MsrA act 2, rCAG binder conf 82* and dCAG dye counter 49*.
Screening CCc1nnc(NS(=O)(=O)c2ccc(NC(=O)c3ccccc3OC)cc2)s1 returned HGIII-sPLA2 inh -21, rCAG RNA binder 49*, MsrA inh 0, PG9 Ab binder -1, MsrA act -4, rCAG binder conf 25 and dCAG dye counter 6.0*.
Cc1nc(SCC(=O)N2CCOCC2)c2c(=O)n(C)c(=O)n(CC(C)C)c2n1 was read as HGIII-sPLA2 inh 2, rCAG RNA binder 0, MsrA inh -1, PG9 Ab binder 0 and MsrA act 5.
`O=C(Nc1nc2ncccn2c1-c1ccc(C(F)(F)F)cc1)c1ccc(F)cc1` gave HGIII-sPLA2 inh 1 and rCAG RNA binder 1.
Screening CCCCOc1ccc(C(=O)NNC(=O)C2C3C=CC(C3)C2C(=O)O)cc1 (stereo not given) returned HGIII-sPLA2 inh -3, rCAG RNA binder -4, MsrA inh 0, PG9 Ab binder -2 and MsrA act -2.
`CC(/C=C/c1ccc2c(c1)OCO2)=N\NC(=O)c1ccccc1` gave HGIII-sPLA2 inh 4, rCAG RNA binder -2, MsrA inh 4, PG9 Ab binder -1 and MsrA act -5.
Screening S=c1[nH]nc(-c2ccco2)n1/N=C/c1ccc(Cl)c(Cl)c1 returned HGIII-sPLA2 inh 11, rCAG RNA binder 41*, MsrA inh 3, PG9 Ab binder 0, MsrA act -8, rCAG binder conf 40* and dCAG dye counter 10*.
CC(C)C[C@@H](C(=O)N[C@@H](C(=O)O)c1ccccc1)N1C(=O)N2CCc3c([nH]c4ccccc34)[C@@]2(C)C1=O was read as HGIII-sPLA2 inh -41, rCAG RNA binder 43*, MsrA inh 0, PG9 Ab binder 2, MsrA act -3, rCAG binder conf 43* and dCAG dye counter 12*.
Cc1ccc(-n2c(SCC(=O)O)nc3c(sc(=S)n3-c3ccc(C)c(C)c3)c2=O)cc1 was read as HGIII-sPLA2 inh -29, rCAG RNA binder 51*, MsrA inh 3, PG9 Ab binder -1, MsrA act -3, rCAG binder conf 42* and dCAG dye counter 14*.
For CC(=O)Nc1nc2ccc(S(=O)(=O)N3CCCCC3)cc2s1 the results were HGIII-sPLA2 inh 2, rCAG RNA binder 4, MsrA inh -1, PG9 Ab binder -1 and MsrA act -5.
For O=C(N/N=C/c1ccccn1)c1c[nH]c2ccccc12 the results were HGIII-sPLA2 inh 10, rCAG RNA binder 0, MsrA inh 2, PG9 Ab binder -1 and MsrA act -2.
Screening Cc1cccc(C(=O)Nc2nc3ncccn3c2-c2ccc(F)c(F)c2)c1 returned HGIII-sPLA2 inh -4 and rCAG RNA binder 4.
CCCOc1ccc(C(=O)N/N=C/c2c[nH]c3ccc(Br)cc23)cc1 was read as HGIII-sPLA2 inh -32, rCAG RNA binder 37*, MsrA inh 2, PG9 Ab binder -2, MsrA act -9, rCAG binder conf 25 and dCAG dye counter 12*.
CCCCc1ccc(S(=O)(=O)NC(=O)C2(C)CCN2C(=O)CCc2cccs2)cc1 (stereo not given) was read as HGIII-sPLA2 inh -20, rCAG RNA binder 44*, MsrA inh -1, PG9 Ab binder -2, MsrA act -2, rCAG binder conf 36* and dCAG dye counter 9.9*.
Screening C#CCN1CC(N(C)CCOC(=O)c2ccc(OC)c(OC)c2)CS1(=O)=O (stereo not given) returned HGIII-sPLA2 inh 16 and rCAG RNA binder 0.
COc1ccc(S[C@]2(C(=O)N(C)C)CC(=O)N(C(=O)c3ccccc3)[C@@H]2c2ccc(OC)cc2)cc1 was read as HGIII-sPLA2 inh 1 and rCAG RNA binder 6.
`CCC(C(=O)O)n1nc(-c2ccccc2)c2cc(Cl)ccc21` (stereo not given) gave HGIII-sPLA2 inh -8, rCAG RNA binder 32, MsrA inh 1, PG9 Ab binder 1 and MsrA act -3.
`COc1ccc(/C=C(/NC(=O)c2ccccc2)C(=O)NCc2ccncc2)cc1` gave HGIII-sPLA2 inh 6, rCAG RNA binder -1, MsrA inh 3, PG9 Ab binder -1 and MsrA act -12.
`N#Cc1c(-c2ccccc2)nc(SCC(=O)Nc2nnc(C(F)(F)F)s2)[nH]c1=O` gave HGIII-sPLA2 inh -15, rCAG RNA binder 46*, MsrA inh -1, PG9 Ab binder 6, MsrA act -6, rCAG binder conf 23 and dCAG dye counter 5.6*.
O=C(CCCN1C(=O)/C(=C\c2cccs2)SC1=S)Nc1cc([N+](=O)[O-])ccc1O was read as HGIII-sPLA2 inh 7, rCAG RNA binder 5, MsrA inh 0, PG9 Ab binder -1 and MsrA act -6.
`Cc1ccc(OCC(=O)Nc2ccc(C(=O)Nc3ccccc3C(=O)O)cc2)cc1C` gave HGIII-sPLA2 inh -8, rCAG RNA binder 51*, MsrA inh 0, PG9 Ab binder 0, MsrA act -6, rCAG binder conf 80* and dCAG dye counter 45*.
`N#CC(=C(O)CN1CCN(c2ccccc2F)CC1)c1nc(-c2ccc(Cl)cc2)cs1` gave HGIII-sPLA2 inh 3, rCAG RNA binder 51*, MsrA inh 2, PG9 Ab binder -1, MsrA act -3, rCAG binder conf 63* and dCAG dye counter 24*.
C[C@@H](/C=C/C(=O)OC(C)(C)C)Sc1ccc(C(C)(C)C)cc1 was read as HGIII-sPLA2 inh 7 and rCAG RNA binder 0.
COC(=O)c1cc(-c2ccc(Cl)s2)c(=O)n2c1CCC2 was read as HGIII-sPLA2 inh 0 and rCAG RNA binder 2.
Screening O=C(O)/C(=C\c1ccc(C(F)(F)F)cc1)c1ccc(S(=O)(=O)N2CCCC2)s1 returned HGIII-sPLA2 inh -16, rCAG RNA binder 37*, MsrA inh -1, PG9 Ab binder -1, MsrA act -3, rCAG binder conf 25 and dCAG dye counter 5.5*.
Screening Cc1nn(-c2ccccc2)c2nc(N)c(C(N)=O)cc12 returned HGIII-sPLA2 inh 6, rCAG RNA binder -1, MsrA inh 1, PG9 Ab binder -1 and MsrA act -4.
